Results from PubChem BioAssay (NCI).
“And” between values parts separate entries of the source, which are not always exact repeats. Equal entries are not always repeated. The panel holds about 83,000 compounds, 20% with a hit somewhere; the sample as a whole holds those more often.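 Method: cells in 96-well plates; compound added at one concentration; 48 h incubation; percent growth measured; values under 10 scored active.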 The source made the active and inactive calls.

Key:
Assay in all cases: NCI-60 one-dose screen, 48 h (100 = growth as untreated, 0 = no growth, -100 = all killed)
T-47D breast = settings: 10 µM unless noted
BT-549 breast = settings: 10 µM unless noted
MDA-MB-435 melanoma = settings: 10 µM unless noted
SW-620 colon = settings: 10 µM unless noted
MCF7 breast = system: MCF7 breast
HCT-116 colon = settings: 10 µM unless noted
HCC-2998 colon = settings: 10 µM unless noted
KM12 colon = settings: 10 µM unless noted

SMILES	growth (T-47D breast)	growth (BT-549 breast)	growth (MDA-MB-435 melanoma)	growth (SW-620 colon)	growth (MCF7 breast; 10 µM)	growth (HCT-116 colon)	growth (HCC-2998 colon)	growth (KM12 colon)	growth (MCF7 breast; 2.5 µM)	growth (MCF7 breast; 250 µM)	growth (MCF7 breast; 20 µM)
O=Nc1ccccc1N=O	94.3% (inactive)	92.7% (inactive)	87.3% (inactive)	77.5% (inactive)	65.1% (inactive)	92.8% (inactive)	93.9% (inactive)	91.3% (inactive)	–	–	–
Nc1ccc(SSc2ccc(N)cc2)cc1	88.7% (inactive)	66.6% (inactive)	93.4% (inactive)	95.1% (inactive)	96.5% (inactive)	95.1% (inactive)	94.8% (inactive)	86.1% (inactive)	–	–	–
CC1OC(OC2C(OC3CCC4(C)C(CCC5(C)C4CC=C4C6CC(C)(C)CCC6(CO)C(O)CC45C)C3(C)C)OC(C(=O)O)C(OC3OC(COC4OC(CO)C(O)C(O)C4O)C(O)C(O)C3O)C2O)C(O)C(O)C1O (stereo unspecified)	-72.7% (active)	-92.5% (active)	-85.3% (active)	-64.2% (active)	-67.7% (active)	-88% (active)	-81.9% (active)	-70.9% (active)	–	–	–
COc1cc(NS(C)(=O)=O)ccc1Nc1c2ccccc2nc2ccccc12	23.1% [2.5 µM] (inactive)	20.2% [2.5 µM] (inactive)	64.1% [2.5 µM] (inactive)	–	22.5% (inactive) [middle of 4 runs]	31% [2.5 µM] (inactive)	-44.3% [2.5 µM] (active)	48.6% [2.5 µM] (inactive)	32.5% (inactive)	-69.8% (active) and -100% (active)	–
NC(=S)N/N=C/c1ccc(Cl)s1	89.8% (inactive)	112% (inactive)	104% (inactive)	105% (inactive)	104% (inactive)	93.4% (inactive)	111% (inactive)	101% (inactive)	–	–	–
CN=C(N)N/N=C(\C)c1ccc2c(c1)Cc1cc(/C(C)=N/NC(N)=NC)ccc1-2	-26% (active)	49.6% (inactive)	-59.7% (active)	-14.8% (active)	-38.3% (active)	-23.5% (active)	-78.7% (active)	-20.3% (active)	–	–	–
Oc1c(Cl)c2ccccc2c2ccccc12	122% (inactive)	95.8% (inactive)	-72% (active)	111% (inactive)	98.8% (inactive)	101% (inactive)	117% (inactive)	107% (inactive)	–	–	–
CC(=O)ON=C1C=CC(=C(C#N)c2ccccc2)C=C1	42.3% (inactive)	50.7% (inactive)	-2.19% (active)	6.41% (active)	15.5% (inactive)	-13.1% (active)	88.3% (inactive)	-48.2% (active)	–	–	–
CNC(=O)N/N=C/c1ccc([N+](=O)[O-])o1	104% (inactive)	110% (inactive)	121% (inactive)	105% (inactive)	95.3% (inactive)	94.8% (inactive)	106% (inactive)	92.2% (inactive)	–	–	–
c1ccc2c(c1)Nc1cc3ccccc3cc1N2	24.9% (inactive)	33% (inactive)	-16.7% (active)	18.8% (inactive)	2.88% (active)	26.4% (inactive)	36.8% (inactive)	44.2% (inactive)	–	–	–
CCC1OC(OC)C=CC1=O (stereo unspecified)	95.1% (inactive)	88.8% (inactive)	98.6% (inactive)	–	89.9% (inactive)	96.5% (inactive)	122% (inactive)	99.7% (inactive)	–	–	–
Cc1ccc(C(=Nc2ccccc2)N=P(c2ccccc2)(c2ccccc2)c2ccccc2)cc1	-33.4% (active)	-26.9% (active)	-76.4% (active)	–	-39.7% (active)	-37.8% (active)	-71.6% (active)	-70.9% (active)	–	–	–
N#CSCc1ccc(Cl)c(CSC#N)c1	57.5% (inactive)	14.1% (inactive)	3.85% (active)	–	16.1% (inactive)	13.6% (inactive)	51.5% (inactive)	28.2% (inactive)	–	–	–
CCN(CC)CCOc1ccc(-c2nc3cc(Cl)ccc3s2)cc1	22% (inactive)	68% (inactive)	–	-52.9% (active)	9.23% (active)	-69.3% (active)	-97.2% (active)	–	–	–	–
CN(Cc1cnc2nc(N)nc(N)c2n1)c1ccc(C(=O)NC(CCC(=O)O)C(=O)O)cc1 (stereo unspecified)	67.6% (inactive)	48.4% (inactive)	30.6% (inactive)	–	24.3% (inactive)	20.6% (inactive)	27.7% (inactive)	32.4% (inactive)	–	–	–
Cc1ccnc2c1ccc1c(C)ccnc12	6.3% (active)	23.2% (inactive)	32% (inactive)	–	13.9% (inactive)	13.7% (inactive)	51.3% (inactive)	–	–	–	–

SMILES	growth (T-47D breast)	growth (BT-549 breast)	growth (MDA-MB-435 melanoma)	growth (SW-620 colon)	growth (MCF7 breast; 10 µM)	growth (HCT-116 colon)	growth (HCC-2998 colon)	growth (KM12 colon)	growth (MCF7 breast; 2.5 µM)	growth (MCF7 breast; 250 µM)	growth (MCF7 breast; 20 µM)
CC(C)(C)CC(C)(C)c1ccc(OCCSC(=N)N)cc1	7.82% (active)	104% (inactive)	20.2% (inactive)	–	9.08% (active)	-12.2% (active)	-16% (active)	–	–	–	–
COc1ccccc1/C=C\C(=O)c1ccccc1	81.9% (inactive)	83.2% (inactive)	46.4% (inactive)	–	5.24% (active)	22% (inactive)	97% (inactive)	29.5% (inactive)	–	–	–
N#CSCC(=O)c1ccc(Cl)cc1	71.4% (inactive)	43.7% (inactive)	15.8% (inactive)	–	10.7% (inactive)	-16.3% (active)	-19.5% (active)	–	–	–	–
N[C@H](C(=O)O)[C@@H]1CC(Cl)=NO1	37.4% [20 µM] (inactive)	27.3% [20 µM] (inactive)	–	10.2% [20 µM] (inactive)	–	14.1% [20 µM] (inactive)	34.7% [20 µM] (inactive)	18.2% [20 µM] (inactive)	–	–	12.3% (inactive)
C=CCOc1ccc(N=NC(C#N)C#N)cc1	-2.81% (active)	92.1% (inactive)	88.3% (inactive)	–	22.6% (inactive)	46.8% (inactive)	101% (inactive)	100% (inactive)	–	–	–
Cn1c2ccccc2c2nnc(N/N=C/c3ccccn3)nc21	19.2% (inactive)	-24.2% (active)	19.1% (inactive)	–	13.3% (inactive)	14.4% (inactive)	34.5% (inactive)	23% (inactive)	–	–	–
CN(C)C(=O)SC1=C(c2c(Cl)cccc2Cl)C(=O)c2ccccc21	-71.9% (active)	87.2% (inactive)	-13% (active)	–	-43.6% (active)	-64.6% (active)	114% (inactive)	–	–	–	–
O=C1c2ccccc2C(=O)c2sc(Nc3cccc(Cl)c3)nc21	16% (inactive)	61.5% (inactive)	–	-54.6% (active)	-59% (active)	-29.9% (active)	-34.3% (active)	–	–	–	–
CC(=O)Nc1cccc2cc(O)ccc12	97% (inactive) and 103% (inactive)	118% (inactive) and 145% (inactive) and 94.5% (inactive)	107% (inactive) and 117% (inactive) and 103% (inactive)	–	99.3% (inactive) and 99.8% (inactive) and 91.6% (inactive)	85.9% (inactive) and 103% (inactive) and 91.2% (inactive)	115% (inactive) and 108% (inactive) and 95% (inactive)	110% (inactive) and 90.7% (inactive) and 103% (inactive)	–	–	–
S=C(N/N=C/c1ccccn1)Nc1ccccn1	31% (inactive)	38.1% (inactive)	–	32.8% (inactive)	14.3% (inactive)	1.18% (active)	25.2% (inactive)	–	–	–	–
Nc1nc(N)c2nc(CNc3ccc(C(=O)NC(CCC(=O)O)C(=O)O)cc3)cnc2n1 (stereo unspecified)	58% (inactive) and 55.5% (inactive)	45.3% (inactive) and 45.4% (inactive)	–	27.6% (inactive) and 55.3% (inactive)	18% (inactive) and 16.3% (inactive)	21.2% (inactive) and 10.3% (inactive)	16.6% (inactive) and 3.42% (active)	38.7% (inactive) and 30.8% (inactive)	–	–	–
Cc1c2ccccc2c(C)c2c1ccc1ccccc12	65.3% (inactive)	98.8% (inactive)	92% (inactive)	–	32.2% (inactive)	81.3% (inactive)	104% (inactive)	89.3% (inactive)	–	–	–
CCOC(=O)c1c(C)[nH]c(CO)c1C	93.5% (inactive)	109% (inactive)	–	109% (inactive)	91.6% (inactive)	100% (inactive)	109% (inactive)	–	–	–	–
O=[N+]([O-])c1ccc2c(N=Nc3ccc4ccccc4c3O)c(O)cc(S(=O)(=O)O)c2c1	96.1% (inactive)	92.4% (inactive)	97% (inactive)	–	98.6% (inactive)	93.3% (inactive)	94.4% (inactive)	95.6% (inactive)	–	–	–
Cc1cc(N)c2ccccc2[n+]1CCCCCCCCCC[n+]1c(C)cc(N)c2ccccc21	5.34% (active) and -12.1% (active)	-29% (active) and -15.7% (active)	-77.2% (active) and 6.1% (active)	–	11.9% (inactive) and -3.39% (active)	4.6% (active) and 3.4% (active)	0.513% (active)	–	–	–	–
CC(C)(C)c1ccc(O)c(C2CCCCC2)c1	108% (inactive)	127% (inactive)	117% (inactive)	–	101% (inactive)	95% (inactive)	111% (inactive)	91.1% (inactive)	–	–	–
